# Results: PubChem BioAssay (NCATS)
# Records with an inconclusive call do not appear. A call without a number means that no potency is given here. Unmarked numbers belong to inactive results. Active and inactive are the calls of the source. Calls follow the shape of the dose curve; as a rule, active = well fitted inhibition curve with a large enough effect; inconclusive = small, poorly fitted or top-dose-only effect; inactive = no such curve, though single readings can be large or run the other way.
# Assay: Primary fluorescence-based thiol-reactive (MSTI) qHTS assay for identification of artifact compounds. (AID 1845221); also: nearly all actives have a fitted effect of over 65% in size;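 as to activity change, negative = thiol reactive: thiol-reactive compounds lower the probe fluorescence signal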
# Details: MSTI thiol-reactivity probe, 1 h; series mostly up to 53.8 µM
# Outline: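 First, 4 uM MSTI in 2% DMSO/PBS pH 7.4 was dispensed; next, compounds were added; then plates sat 1 h at room temperature without light. Finally, emission at 598 nm was recorded.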
# Potency is read from the fitted curve at half-maximal effect.
SMILES,Potency,"activity change, negative = thiol reactive"
Cc1cc(C)c(Nc2ccnc(Nc3ccc(C#N)cc3)n2)c(C)c1,inactive,–
CC(C)=CCC/C(C)=C/CO[C@@H]1O[C@H](CO)[C@@H](OC(=O)/C=C/c2ccc(O)cc2)[C@H](O[C@@H]2O[C@@H](C)[C@H](O)[C@@H](O)[C@H]2O)[C@H]1O,inactive,–
CC1(C)CC2C(C1)C(C)(O)C13CC1(COC3=O)C2O (stereo not drawn),inactive,–
CC1=C(C)C(=O)OC(C(C)C2CCC3C4CC=C5CC(OC6OC(COC7OC(CO)C(O)C(O)C7O)C(O)C(O)C6O)CC(O)C5(C)C4CCC23C)C1 (stereo not drawn),inactive,–
O=C(c1cccc(Cl)c1F)N1CCN(Cc2cccc(Nc3nccs3)n2)CC1,inactive,–
CC(=O)NCC(=O)N1C2CCC1c1cc(Nc3ncc(C(F)(F)F)c(NC4CCC4)n3)ccc12 (stereo not drawn),inactive,–
Cc1nc(Nc2n[nH]c3c2CN(C(=O)NC(CN(C)C)c2ccccc2)C3(C)C)c2sccc2n1 (stereo not drawn),inactive,–
COc1ccc([C@@H]2OC[C@H]3[C@@H]2CO[C@@H]3c2ccc(OC3OC(CO)C(O)C(O)C3O)c(OC)c2)cc1OC (stereo partly drawn),8220 nM (active),–
CC(=O)OC[C@]12[C@H](OC(C)=O)C(=O)[C@@H]3[C@@H](OC(C)=O)[C@@]14O[C@@]3(C)COC(=O)c1cccnc1[C@@H](C)[C@H](C)C(=O)O[C@@H]([C@H](O)[C@@H]2OC(C)=O)[C@]4(C)O,inactive,–
CC(C)=CCC[C@](C)(O)[C@H]1CC[C@]2(C)[C@@H]1[C@H](O)CC1[C@@]3(C)CC[C@H](O)C(C)(C)[C@@H]3[C@@H](O[C@@H]3O[C@H](CO)[C@@H](O)[C@H](O)[C@H]3O[C@@H]3O[C@H](CO)[C@@H](O)[C@H](O)[C@H]3O)C[C@]12C (stereo partly drawn),inactive,–
CCOc1cc(C(=O)N2CCC(N3CCN(C)CC3)CC2)ccc1Nc1ncc2c(n1)N(C1CCCC1)c1ccccc1C(=O)N2C,inactive,–
CC1(C)CCC2(C(=O)OC3OCC(O)C(O)C3O)CCC3(C)C(=CCC4C5(C)CC(O)C(OC6OC(COC7OCC(O)C(O)C7O)C(O)C(O)C6O)C(C)(C)C5CCC43C)C2C1 (stereo not drawn),–,-15.2% [at 11.5 µM]
CC1=CC2C(CC1OC1OC(CO)C(O)C(O)C1O)C(C)CC(=O)C2C(C)C (stereo not drawn),3690 nM (active),–
C[C@@H]1O[C@@H](O[C@H]2[C@H](O)[C@@H](O[C@@H]3O[C@H](CO)[C@@H](O)[C@H](O[C@@H]4O[C@H](CO)[C@@H](O)[C@H](O)[C@H]4O)[C@H]3O)[C@H](O[C@H]3CC[C@@]4(C)C(=CC[C@@H]5C4CC[C@@]4(C)C5C[C@@H]5OC6(CC[C@@](C)(CO[C@@H]7O[C@H](CO)[C@@H](O)[C@H](O)[C@H]7O)O6)[C@@H](C)[C@@H]54)C3)O[C@@H]2CO)[C@H](O)[C@H](O)[C@H]1OC1OC(CO)C(O)C(O)C1O (stereo partly drawn),–,23.9% [at 11.5 µM]
O=C(c1cc2c(cc1F)OC(c1ccc(F)cc1)(c1ccc(Cl)cc1Cl)O2)N1CCOCC1 (stereo not drawn),inactive,–
CN(C)c1ccc2c(c1)OC(N)=C(C#N)C2c1cccc(C(F)(F)F)c1 (stereo not drawn),2120 nM (active),–
CC(C)=CCC[C@](C)(O[C@@H]1O[C@H](CO[C@@H]2O[C@H](CO)[C@@H](O)[C@H](O)[C@H]2O)[C@@H](O)[C@H](O)[C@H]1O)C1CC[C@]2(C)[C@@H]1[C@H](O)CC1[C@@]3(C)CC[C@H](O[C@@H]4O[C@H](CO)[C@@H](O)[C@H](O)[C@H]4O[C@@H]4O[C@H](CO)[C@@H](O)[C@H](O)[C@H]4O)C(C)(C)[C@@H]3CC[C@]12C (stereo partly drawn),–,44.5% [at 11.5 µM]
Cc1cc(OCc2nc(-c3ccccc3Cl)cs2)ccc1OCC(=O)O,inactive,–
CC1OC(OC2C(O)C(OC3CCC4(C)C(CCC5(C)C4CC=C4C6CC(C)(COC7OC(CO)C(O)C(O)C7O)CC(O)C6(C)CCC45C)C3(C)C)OC(C(=O)O)C2O)C(O)C(O)C1OC1OCC(O)C(O)C1O (stereo not drawn),–,24.3% [at 11.5 µM]
CC(=O)OC1C(OC(=O)c2ccccc2)C2C(C)(C)CC(=O)CC2(C)C23CCC(C)(C2)C(O)CC13 (stereo not drawn),inactive,–
COCCOc1cnc2ccn([C@H](C)c3nnc4c(F)cc(-c5cnn(C)c5)cn34)c(=O)c2c1,inactive,–
CC12CCC(=O)C=C1C(O)CC1C2C(O)CC2(C)C1CC[C@]2(O)C(=O)CO (stereo partly drawn),–,-1.91% [at 11.5 µM]
O=C(N/N=C/c1ccc(O)c(O)c1)c1cc2ccccc2cc1O,707 nM (active),–
